This note sets out measurements from PubChem BioAssay (NCI).

This is part of a sample that, as a whole, favours compounds with a hit. Of some 83,000 tested, about 20% had one in any assay.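 Note: values are percent growth. 100 is the growth of untreated cells, values between 100 and 0 indicate rising inhibition; between -100 and 0 indicates cell death.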 The source made the active and inactive calls. How the source made its calls: active means growth percent below 10; inactive means the rest.

The test system of the first assay is SR leukemia. Briefly: NCI-60 one-dose screen, 48 h (100 = growth as untreated, 0 = no growth, -100 = all killed). The settings on record: 10 µM unless noted.
`CSc1nc(N)n2nccc2n1`: the growth is 111% (inactive).
`Cc1nnc(-c2cc3c(ccc4ccccc43)oc2=O)c2cn(-c3ccc(Cl)cc3)nc12`: the growth was 80.4% (inactive).
In the case of `COc1ccc(CNCCCN2C(=O)c3ccc4c5c(ccc(c35)C2=O)C(=O)N(CCCNCc2ccc(OC)c(OC)c2OC)C4=O)c(OC)c1OC`, the growth is -55.4% (active).
Still for that read-out and setting: in the case of `CCCCCCCCCCCCOC(=N)N(C)C` it was 82.4% (inactive); in that of `COCC(=O)NNc1[nH]c(-c2ccc(OC)cc2)cc1C#N`, 102% (inactive).
The same measure, in the same setting: in the case of `c1cc(C2CCCCC2)ccc1OCCCCCCN1CCNCC1` it was -4.39% (active).
Same read-out and setting: next, `O=C(CCCC(=O)Nc1ccc(Cn2nnc3cc(Cl)c(Cl)cc32)cc1)Nc1ccc(CN2N=NC3C=C(Cl)C(Cl)=CC32)cc1` (stereo not drawn): 79.2% (inactive); `COc1cc(N)c2nccc(C)c2c1OC`: 55.5% (inactive).
For `COc1ccc(Cn2cc3c(c2)-c2oncc2CC3)cc1OC`, the growth is 16.8% (inactive).
Same read-out and setting: next, `Brc1c(-c2ccncc2)nc2n1CCS2`: 52.9% (inactive); `CCc1c(C)c2ccc(OCC(=O)N=Nc3c(O)[nH]c4ccccc34)c(C)c2oc1=O`: 8.17% (active); `Nc1ccc(N=Nc2ccccc2)c2cc(S(=O)(=O)O)ccc12`: 95.8% (inactive).
Still for that read-out and setting: in the case of `CC(C)CSc1nc(-c2ccc(F)cc2)c(C#N)c(N2CCCCC2)n1` it was 84.3% (inactive); in that of `Cc1ccc2c(O)c(O)cc(NC(C)CCCN)c2n1` (stereo not drawn), 89.5% (inactive); in that of `CCn1cnc(C[C@H](NC(=O)[C@@H](NC(=O)Nc2cc(C(F)(F)F)cc(C(F)(F)F)c2)C(C)(C)C)C(=O)OC)c1`, -38.1% [100 µM] (active).
Still for that read-out and setting: next, `CC(C)OCC1CO1` (stereo not drawn): 102% (inactive); `COc1ccc(-c2nnc(SCC(=O)Nc3ccc(C(=O)/C=C/c4cc(OC)c(OC)c(OC)c4)cc3)n2-c2ccccc2)cc1OC`: 75% [100 µM] (inactive).
On to `[N-]=[N+]=Nc1ncc(-c2ccc(C(F)(F)F)cc2)c(NC2CCCCCC2)n1`, for which the growth was -21.8% [100 µM] (active).
As to `CC(C)(C)c1cc(C[P+](c2ccc(Cl)cc2)(c2ccc(Cl)cc2)c2ccc(Cl)cc2)cc(C(C)(C)C)c1O`, the growth is 39.5% (inactive).
Take `O=C(OCC1CC2(Cl)C(Cl)=C(Cl)C1(Cl)C2(Cl)Cl)C1C(C(=O)OCC2CC3(Cl)C(Cl)=C(Cl)C2(Cl)C3(Cl)Cl)C2(Cl)C(Cl)=C(Cl)C1(Cl)C2(Cl)Cl` (stereo not drawn): the growth is 93% (inactive).
As for `O=S(=O)(Cc1cccc2c(CS(=O)(=O)c3ccc(Cl)cc3)cccc12)c1ccc(Cl)cc1`, the growth was 94.7% (inactive).
On the same count and under the same terms, in the case of `O=C(/C=C1\C(=O)N(Cc2ccccc2)c2ccccc21)c1ccc(OCCN2CCCCC2)cc1` it was -21.6% (active); in that of `CC(C)(C)C(=O)CCCCCCCC/C=C/CCCC(O)c1ccco1` (stereo not drawn), 14.3% (inactive).
The same measure, in the same setting: next, `CC(=O)CCS(=O)c1ccccc1` (stereo not drawn): 85.1% (inactive); `O=P(OCCCl)(OCCCl)C(O)c1ccccc1Cl` (stereo not drawn): 89.3% (inactive); `CC1(C)C(O)NC(Cl)=C(C#N)C1(C#N)C#N` (stereo not drawn): 119% (inactive).
On to `COc1ccc(C(O)(c2ccccc2)C(C(=O)O)c2ccccc2)cc1` (stereo not drawn), for which the growth is 103% (inactive).
The same measure, in the same setting: next, `O=C(O)CC1Cc2ccccc2C1C(=O)O` (stereo not drawn): -8.39% (active).
On the same count and under the same terms, next, `O=c1[nH]c(=S)[nH]c(O)c1/C=C1\C=Nc2ccccc21`: 5.51% (active).
On the same count and under the same terms, next, `O=C1NCCN1/N=C/c1c(Cl)nc2n1CCS2`: 59.4% (inactive); `CCCC(=O)Nc1ccccc1C(=O)O`: 93.1% (inactive); `CC(C)OC(=O)Nn1cnc2ccccc21`: -48% (active).
With `O=C(NC1CCN(Cc2ccccc2)CC1)c1cc(-c2cccnc2)nc2ccc(Cl)cc12`, the growth was 23% (inactive).
On the same count and under the same terms, in the case of `O=S(=O)(O)c1ccc2c(c1)Sc1cc(S(=O)(=O)O)ccc1O2` it was 107% (inactive); in that of `CCCCCc1ccnc(CC(=O)c2ccc(OC)cc2)c1`, 91.5% (inactive).
The same measure, in the same setting: next, `COc1ccc(-c2nc(SCC(C)C)nc(Nc3ccc([N+](=O)[O-])cc3)c2C#N)cc1`: 54.4% (inactive); `COc1cc2ncnc(Nc3ccc4c(cnn4C(=O)Nc4ccccc4)c3)c2cc1OC`: 1.84% (active).
For `CCCCCSc1ccc2nc(NC(=O)OCC)sc2c1`, the growth is 34.9% (inactive).
On the same count and under the same terms, next, `COc1ccc(C2=C/C(=C\c3ccc(Cl)cc3)C(=O)NN2C(=S)NN)cc1`: 93% (inactive).

For the next assay, the system named is RPMI-8226 leukemia. The description is as above. The settings on record: 10 µM unless noted.
Regarding `CSc1nc(N)n2nccc2n1`, the growth is 106% (inactive).
Same read-out and setting: in the case of `Cc1nnc(-c2cc3c(ccc4ccccc43)oc2=O)c2cn(-c3ccc(Cl)cc3)nc12` it was 75% (inactive); in that of `COc1ccc(CNCCCN2C(=O)c3ccc4c5c(ccc(c35)C2=O)C(=O)N(CCCNCc2ccc(OC)c(OC)c2OC)C4=O)c(OC)c1OC`, -42.3% (active); in that of `CCCCCCCCCCCCOC(=N)N(C)C`, 99.7% (inactive).
On the same count and under the same terms, in the case of `COCC(=O)NNc1[nH]c(-c2ccc(OC)cc2)cc1C#N` it was 101% (inactive); in that of `c1cc(C2CCCCC2)ccc1OCCCCCCN1CCNCC1`, -31% (active); in that of `O=C(CCCC(=O)Nc1ccc(Cn2nnc3cc(Cl)c(Cl)cc32)cc1)Nc1ccc(CN2N=NC3C=C(Cl)C(Cl)=CC32)cc1` (stereo not drawn), 64.4% (inactive).
On the same count and under the same terms, in the case of `COc1cc(N)c2nccc(C)c2c1OC` it was 144% (inactive); in that of `COc1ccc(Cn2cc3c(c2)-c2oncc2CC3)cc1OC`, 35.1% (inactive); in that of `Brc1c(-c2ccncc2)nc2n1CCS2`, 60.2% (inactive).
Consider `CCc1c(C)c2ccc(OCC(=O)N=Nc3c(O)[nH]c4ccccc34)c(C)c2oc1=O`, for which the growth was -3.81% (active).
For `Nc1ccc(N=Nc2ccccc2)c2cc(S(=O)(=O)O)ccc12`, the growth was 103% (inactive).
Same read-out and setting: next, `CC(C)CSc1nc(-c2ccc(F)cc2)c(C#N)c(N2CCCCC2)n1`: 102% (inactive); `Cc1ccc2c(O)c(O)cc(NC(C)CCCN)c2n1` (stereo not drawn): 75% (inactive).
The same measure, in the same setting: in the case of `CCn1cnc(C[C@H](NC(=O)[C@@H](NC(=O)Nc2cc(C(F)(F)F)cc(C(F)(F)F)c2)C(C)(C)C)C(=O)OC)c1` it was -58.6% [100 µM] (active); in that of `CC(C)OCC1CO1` (stereo not drawn), 113% (inactive).
Turning to `COc1ccc(-c2nnc(SCC(=O)Nc3ccc(C(=O)/C=C/c4cc(OC)c(OC)c(OC)c4)cc3)n2-c2ccccc2)cc1OC`, the growth was 16.7% [100 µM] (inactive).
The same measure, in the same setting: in the case of `[N-]=[N+]=Nc1ncc(-c2ccc(C(F)(F)F)cc2)c(NC2CCCCCC2)n1` it was -21% [100 µM] (active); in that of `CC(C)(C)c1cc(C[P+](c2ccc(Cl)cc2)(c2ccc(Cl)cc2)c2ccc(Cl)cc2)cc(C(C)(C)C)c1O`, 10.9% (inactive); in that of `O=C(OCC1CC2(Cl)C(Cl)=C(Cl)C1(Cl)C2(Cl)Cl)C1C(C(=O)OCC2CC3(Cl)C(Cl)=C(Cl)C2(Cl)C3(Cl)Cl)C2(Cl)C(Cl)=C(Cl)C1(Cl)C2(Cl)Cl` (stereo not drawn), 103% (inactive).
Same read-out and setting: next, `O=S(=O)(Cc1cccc2c(CS(=O)(=O)c3ccc(Cl)cc3)cccc12)c1ccc(Cl)cc1`: 96.3% (inactive).
The same measure, in the same setting: in the case of `O=C(/C=C1\C(=O)N(Cc2ccccc2)c2ccccc21)c1ccc(OCCN2CCCCC2)cc1` it was -33.9% (active); in that of `CC(C)(C)C(=O)CCCCCCCC/C=C/CCCC(O)c1ccco1` (stereo not drawn), 91.7% (inactive); in that of `CC(=O)CCS(=O)c1ccccc1` (stereo not drawn), 104% (inactive).
Take `O=P(OCCCl)(OCCCl)C(O)c1ccccc1Cl` (stereo not drawn): the growth is 110% (inactive).
For the compound `CC1(C)C(O)NC(Cl)=C(C#N)C1(C#N)C#N` (stereo not drawn), the growth was 110% (inactive).
`COc1ccc(C(O)(c2ccccc2)C(C(=O)O)c2ccccc2)cc1` (stereo not drawn): the growth was 95.5% (inactive).
On the same count and under the same terms, next, `O=C(O)CC1Cc2ccccc2C1C(=O)O` (stereo not drawn): 110% (inactive); `O=c1[nH]c(=S)[nH]c(O)c1/C=C1\C=Nc2ccccc21`: 72.2% (inactive).
The same measure, in the same setting: next, `O=C1NCCN1/N=C/c1c(Cl)nc2n1CCS2`: 63.7% (inactive); `CCCC(=O)Nc1ccccc1C(=O)O`: 109% (inactive); `CC(C)OC(=O)Nn1cnc2ccccc21`: 98.6% (inactive).
Same read-out and setting: in the case of `O=C(NC1CCN(Cc2ccccc2)CC1)c1cc(-c2cccnc2)nc2ccc(Cl)cc12` it was 47.3% (inactive); in that of `O=S(=O)(O)c1ccc2c(c1)Sc1cc(S(=O)(=O)O)ccc1O2`, 101% (inactive); in that of `CCCCCc1ccnc(CC(=O)c2ccc(OC)cc2)c1`, 76.7% (inactive).
As to `COc1ccc(-c2nc(SCC(C)C)nc(Nc3ccc([N+](=O)[O-])cc3)c2C#N)cc1`, the growth was 93.9% (inactive).
The same measure, in the same setting: in the case of `COc1cc2ncnc(Nc3ccc4c(cnn4C(=O)Nc4ccccc4)c3)c2cc1OC` it was 70.5% (inactive).
Same read-out and setting: next, `CCCCCSc1ccc2nc(NC(=O)OCC)sc2c1`: 12.8% (inactive); `COc1ccc(C2=C/C(=C\c3ccc(Cl)cc3)C(=O)NN2C(=S)NN)cc1`: 86.5% (inactive).
